# Experimental data published in PubChem BioAssay (NCATS).
# Results filed as inconclusive are left out. Active and inactive are the calls of the source. Unless noted, calls follow the shape of the dose curve; as a rule, active = well fitted curve in the direction sought with a large enough effect; inconclusive = small, poorly fitted or top-dose-only effect, or another doubt; inactive = no such curve, though single readings can be large; an effect the other way counts as inactive or inconclusive.
# Key:
# [1] = Primary qHTS for inhibitors of nuclear receptor binding SET domain protein 2 (NSD2) in an isogenic RCH-ACV NSD2 p.E1099K mutant (9B) (AID 1645876); also: nearly all actives have a fitted effect of over 70% in size; as to activity change, negative = viability loss: % is scaled to controls: 0 for no effect and ±100 for the full control effect
# [2] = Primary qHTS for inhibitors of nuclear receptor binding SET domain protein 2 (NSD2) in an RCH-ACV wild type WT cells (2C) (AID 1645877); also: nearly all actives have a fitted effect of over 70% in size; as to activity change, negative = cell killing: % is scaled to controls: 0 for no effect and ±100 for the full control effect
# [3] = molecular target: Catechol O-methyltransferase (Homo sapiens) (UniProt P21964); experiment: Confirmatory Screen for Target Class Profiling of Small Molecule Inhibitors of Methyltransferases (AID 1745852; calls by dose curve; as to activity change, negative = inhibition: % is scaled to controls: 0 for no effect and ±100 for the full control effect); settings: MTase-Glo luminescence, SAH detection, recombinant enzyme; measured here: COMT max response; stronger effect = lower value
# [4] = molecular target: Guanidinoacetate N-methyltransferase (Homo sapiens) (UniProt Q14353); experiment: as above; settings: activity change, negative = inhibition: at 57.3 µM (top of the series) unless noted
# [5] = molecular target: Nicotinamide N-methyltransferase (Homo sapiens) (UniProt P40261); experiment: as above; settings: MTase-Glo luminescence, SAH detection, recombinant enzyme; measured here: NNMT max response; stronger effect = lower value
# [6] = molecular target: Phenylethanolamine N-methyltransferase (Homo sapiens) (UniProt P11086); experiment: as above; settings: MTase-Glo luminescence, SAH detection, recombinant enzyme; measured here: PNMT max response; stronger effect = lower value
# Chain of Phenylethanolamine N-methyltransferase (Homo sapiens) (P11086 whole entry, looked up): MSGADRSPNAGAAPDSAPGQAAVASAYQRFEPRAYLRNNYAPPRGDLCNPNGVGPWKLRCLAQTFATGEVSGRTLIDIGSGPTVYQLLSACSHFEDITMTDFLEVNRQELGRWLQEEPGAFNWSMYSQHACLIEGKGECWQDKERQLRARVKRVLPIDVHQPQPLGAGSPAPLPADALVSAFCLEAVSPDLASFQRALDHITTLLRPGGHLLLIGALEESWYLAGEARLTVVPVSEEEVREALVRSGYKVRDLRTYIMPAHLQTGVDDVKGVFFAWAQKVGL
# Chain of Nicotinamide N-methyltransferase (Homo sapiens) (P40261 whole entry, looked up): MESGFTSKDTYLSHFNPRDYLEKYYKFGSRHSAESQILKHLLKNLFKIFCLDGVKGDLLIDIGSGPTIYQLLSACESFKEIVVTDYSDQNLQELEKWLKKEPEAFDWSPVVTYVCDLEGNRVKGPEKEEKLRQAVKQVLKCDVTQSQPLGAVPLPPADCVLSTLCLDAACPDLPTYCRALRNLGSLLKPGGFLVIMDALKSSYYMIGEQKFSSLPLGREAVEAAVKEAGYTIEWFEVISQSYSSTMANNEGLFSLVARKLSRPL
# Chain of Catechol O-methyltransferase (Homo sapiens) (P21964 whole entry, looked up): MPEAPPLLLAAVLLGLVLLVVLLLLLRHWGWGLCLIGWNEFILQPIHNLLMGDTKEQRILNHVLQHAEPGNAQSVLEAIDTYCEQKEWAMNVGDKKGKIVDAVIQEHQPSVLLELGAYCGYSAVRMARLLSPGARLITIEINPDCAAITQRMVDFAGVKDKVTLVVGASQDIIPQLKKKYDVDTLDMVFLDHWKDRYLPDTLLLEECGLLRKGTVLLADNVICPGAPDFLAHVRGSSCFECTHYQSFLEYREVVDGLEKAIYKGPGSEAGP
compound,measurement,setting,value
CN[C@@H]1[C@@H](O)[C@@H](O[C@@H]2[C@@H](O)[C@H](O[C@H]3O[C@H](CN)[C@@H](O)[C@H](O)[C@H]3O)[C@@H](N)C[C@H]2NC(=O)[C@@H](O)CN)OC[C@]1(C)O,Potency,[1],inactive
same,Potency,[2],inactive
C=CC(C)(CC/C=C(\C)CC/C=C(\C)CC(O)/C=C(\C)C(=O)O)O[C@@H]1O[C@H](CO)[C@@H](O)[C@H](O)[C@H]1O[C@@H]1O[C@H](CO)[C@@H](O)[C@H](O)[C@H]1O (stereo not given in full),Potency,[1],inactive
same,Potency,[2],inactive
CCC(NC(=O)CC(NC(=O)C(CO)NC(=O)C(CC)NC(=O)c1ccc[nH]1)c1ccccc1)C(=O)O (stereo not given),Potency,[1],inactive
same,Potency,[2],inactive
COc1ccc(C(OC2OC(CO)C(O)C(O)C2O)C(C)O)cc1 (stereo not given),Potency,[1],inactive
same,Potency,[2],inactive
CC1CCC2(C)C(CC(O)C(O)C23CO3)C1(C)CCC1=CC(O)OC1=O (stereo not given),Potency,[1],inactive
same,Potency,[2],inactive
C/C=C(\C)C(=O)O[C@H]1[C@@H](O[C@]2(COC(=O)CC(C)C)O[C@H](COC(=O)C(C)C)[C@@H](OC(C)=O)[C@@H]2O)O[C@H](COC(C)=O)[C@@H](O)[C@@H]1O,Potency,[1],inactive
same,Potency,[2],inactive
same,activity,[3],-75.6%
same,"activity change, negative = inhibition",[4],0% [at 19.1 µM]
same,activity,[5],2.56%
same,activity,[6],-1.49%
Cc1ccc2c(c1)C=Cc1cc(C)ccc1C2c1cn(Cc2ccc(C(=O)Nc3nn[nH]n3)o2)c(=O)[nH]c1=S,Potency,[1],inactive
same,Potency,[2],inactive
same,activity,[3],-11%
same,"activity change, negative = inhibition",[4],-0.0663%
same,activity,[5],-18.9%
same,activity,[6],-2.77%
C[C@@H]1O[C@@H](O[C@H]2[C@H](OC(=O)C34CCC(C)(C)CC3C3=CCC5C6(C)CC(O)C(O[C@@H]7O[C@H](CO)[C@@H](O)[C@H](O)[C@H]7O)C(C)(C(=O)O)C6CCC5(C)C3(CO)CC4)O[C@H](C)[C@H](O)[C@@H]2O)[C@H](O)[C@H](O)[C@H]1O[C@@H]1OC[C@@H](O)[C@H](O)[C@H]1O (stereo not given in full),"activity change, negative = viability loss",[1],3.3% [at 9.23 µM] (inactive)
same,outcome,[2],inactive [at 9.23 µM]
same,activity,[3],-46%
same,"activity change, negative = inhibition",[4],-4.58% [at 19.1 µM]
same,activity,[5],-3.41%
same,activity,[6],-2.81%
COCCN(C)Cc1ccc2nc3sc(C(=O)N(C)C4CCCCC4)cn3c2c1,Potency,[1],inactive
same,Potency,[2],inactive
same,activity,[3],-4.7%
same,"activity change, negative = inhibition",[4],0%
same,activity,[5],1.46%
same,activity,[6],-2.94%
C=C[C@](C)(CC/C=C(\C)C(=O)O)O[C@@H]1OC[C@H](O)[C@H](O)[C@H]1O,Potency,[1],inactive
same,Potency,[2],inactive
same,activity,[3],-82.9%
same,"activity change, negative = inhibition",[4],-1.98%
same,activity,[5],-0.767%
same,activity,[6],0.753%
O=C(O)CCc1cccc(O[C@@H]2O[C@H](CO)[C@@H](O)[C@H](O)[C@H]2O)c1O,Potency,[1],inactive
same,Potency,[2],inactive
same,activity,[3],-71.6%
same,"activity change, negative = inhibition",[4],0.429%
same,activity,[5],0.392%
same,activity,[6],-5.98%
C[C@@H]1O[C@@H](O[C@@H]2[C@@H](O)[C@H](O[C@@H]3[C@@H](O)[C@@H](O)[C@H](O[C@H]4[C@H](OC(=O)[C@]56CCC(C)(C)C[C@H]5C5=CCC7[C@@]8(C)C[C@H](O)[C@H](O[C@@H]9O[C@H](C(=O)O)[C@@H](O)[C@H](O)[C@H]9O)[C@@](C)(CO)C8[C@H](O)C[C@@]7(C)[C@]5(C)CC6)OC[C@H](O)[C@@H]4O)O[C@H]3C)OC[C@H]2O)[C@H](O)[C@H](O)[C@H]1O (stereo not given in full),"activity change, negative = viability loss",[1],-7.76% [at 9.23 µM] (inactive)
same,"activity change, negative = cell killing",[2],-21.5% [at 9.23 µM] (inactive)
C/C=C(/C)C(=O)O[C@H]1C=C(C)C[C@H](OC(=O)c2ccc(O)cc2)C2[C@](O)(C(C)C)CC[C@@]21C (stereo not given in full),Potency,[1],inactive
same,Potency,[2],inactive
CC(C)(O)C1CC=C(C(=O)OCC2OC(Oc3c(O)cc(C(=O)O)cc3O)C(O)C(O)C2O)CC1 (stereo not given),Potency,[1],inactive
same,Potency,[2],inactive
same,activity,[3],-71.8%
same,"activity change, negative = inhibition",[4],-3.66% [at 29.8 µM]
same,activity,[5],-2.85%
same,activity,[6],-2.18%
COc1cc(/C=C/C(=O)O[C@H]2[C@H](OC(=O)/C=C/c3cc(OC)c(O)c(OC)c3)O[C@H](CO[C@@H]3O[C@H](CO)[C@@H](O)[C@H](O)[C@H]3O)[C@@H](O)[C@@H]2O)ccc1O,Potency,[1],inactive
same,Potency,[2],inactive
same,activity,[3],-52.5%
same,"activity change, negative = inhibition",[4],0.645% [at 19.1 µM]
same,activity,[5],-4.49%
same,activity,[6],-4.24%
CC1(CO)CC[C@]2(C(=O)O[C@@H]3O[C@H](CO)[C@@H](O)[C@H](O)[C@H]3O)CC[C@]3(C)C(=CCC4[C@@]5(C)C[C@H](O)[C@H](O[C@@H]6OC[C@@H](O)[C@H](O)[C@H]6O)[C@@](C)(CO)C5CC[C@]43C)C2C1 (stereo not given in full),"activity change, negative = viability loss",[1],1.64% [at 9.23 µM] (inactive)
same,outcome,[2],inactive [at 9.23 µM]
same,activity,[3],-56.9%
same,"activity change, negative = inhibition",[4],0.83% [at 19.1 µM]
same,activity,[5],2.23%
same,activity,[6],2.01%
CC1(C)CC[C@]2(C(=O)O[C@@H]3O[C@H](CO)[C@@H](O)[C@H](O)[C@H]3O)CC[C@]3(C)C(=CCC4[C@@]5(C)C[C@@H](O)[C@H](O)[C@@](C)(CO)C5CC[C@]43C)C2C1 (stereo not given in full),Potency,[1],inactive
same,Potency,[2],inactive
same,activity,[3],-71.4%
same,"activity change, negative = inhibition",[4],-8.61% [at 19.1 µM]
same,activity,[5],-8.27%
same,activity,[6],-4.38%
CC(=O)OC(CSC1CCC(=O)OC(C)CCC(=O)C1)C(=O)O (stereo not given),Potency,[1],inactive
same,Potency,[2],inactive
CC1(C)CCC2(C(=O)OC3OC(COC4OC(CO)C(O)C(O)C4O)C(O)C(O)C3O)CCC3(C)C(=CCC4C5(C)CCC(O)C(C)(C(=O)O)C5CCC43C)C2C1O (stereo not given),"activity change, negative = viability loss",[1],0.116% [at 9.23 µM] (inactive)
same,outcome,[2],inactive [at 9.23 µM]
same,activity,[3],-59.6%
same,"activity change, negative = inhibition",[4],2.03% [at 19.1 µM]
same,activity,[5],-5.22%
same,activity,[6],-5.74%
CC(=C/C(=O)O)/C=C/[C@]1(O)[C@@]2(C)CO[C@]1(C)C[C@H](O[C@@H]1O[C@H](CO)[C@@H](O)[C@H](O)[C@H]1O)C2,Potency,[1],inactive
same,Potency,[2],inactive
COC(=O)C1=COC(OC2OC(CO)C(O)C(O)C2O)C2C1CC(OC(=O)C(O)CC(=O)O)C2C (stereo not given),Potency,[1],inactive
same,Potency,[2],inactive
same,activity,[3],-63.4%
same,"activity change, negative = inhibition",[4],1.08% [at 29.8 µM]
same,activity,[5],1.84%
same,activity,[6],1.07%
